# Screens as filed in PubChem.
# Shown are actives, neighbours in structure and some others; about 6.6% of the full set was active somewhere.
# Anthrax LF prot – Bacillus anthracis LF protease inhibitors, primary screen, biochemical, multiplex microsphere, MLPCN library; Lethal factor (Bacillus anthracis), P15917; multiplex microsphere protease cleavage assay; inhibition, % at 10 µM; 360,000 tested, 0.12% active; also: plate controls were buffer without enzyme for full effect and enzyme alone for no effect
# Mtb FBA inh – Mtb FBA enzyme inhibitors, primary screen, biochemical, fluorescence, strain H37Rv; Fructose-bisphosphate aldolase (Mycobacterium tuberculosis (strain ATCC 25618 / H37Rv)), …; purified M. tuberculosis FBA, fluorescence read-out; inhibition, % at 1 µM; 360,000 tested, 2.3% active; AID 588726, 2011; in the data active = inhibition above about 27%;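 also: 0% = vehicle and 100% = reference inhibitor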
# Bead autofluor – counter-screen for toxin protease inhibitors: compound fluorescence; compound autofluorescence counterscreen, microsphere flow cytometry; stronger effect = higher value; fluorescence intensity (no concentration beside the values); 360,000 tested, 3.1% active; AID 624483; in the data active = fluorescence intensity above about 16000; inconclusive = no clear call, values can overlap the other calls
# BoNT-A LC inh2 – BoNT/A light chain protease inhibitors, primary screen, biochemical, flow cytometry, MLPCN library. Botulinum neurotoxin type A light chain protease (Clostridium botulinum A str. ATCC 3502). multiplex microsphere protease substrate cleavage. inhibition, % at 10 µM. 360,000 tested, 0.17% active. AID 588499, 2011; also: plate controls were buffer without enzyme for full effect and enzyme alone for no effect
# BoNT-F LC inh – BoNT/F light chain protease inhibitors, primary screen, biochemical, flow cytometry, MLPCN library | Multiplex microsphere protease cleavage assay | Botulinum neurotoxin type F light chain protease (Clostridium botulinum) | inhibition, % at 10 µM | 360,000 tested, 0.22% active; in the data active = inhibition above about 35%, passing the limit was not always enough; inconclusive = no clear call, values can overlap the other calls; also: plate controls were buffer without enzyme for full effect and enzyme alone for no effect
# GDH-TPI counter-1 – GDH-TPI coupling enzyme inhibitors, primary screen, artefact control for M. tuberculosis FBA inhibitor project, biochemical, absorbance, full deck; GDH-TPI coupled enzyme counterscreen, NADH absorbance; inhibition, % at 4.8 µM; 360,000 tested, 1.2% active; in the data active = inhibition above about 30%;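 also: 0% = DMSO wells and 100% = wells lacking the enzyme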
# Mtb FBA confirm – M. tuberculosis aldolase blockers, biochemical, fluorescence, strain H37Rv, confirmation | shares compounds with Mtb FBA inh | purified M. tuberculosis FBA, fluorescence read-out | inhibition, % at 1 µM | 5,600 tested, 78% active | AID 651616, 2012; in the data active = inhibition above about 27%;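 also: 0% = vehicle wells and 100% = reference inhibitor wells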
# GDH-TPI counter-2 – GDH-TPI coupling enzyme inhibitors, artefact control for M. tuberculosis FBA inhibitor project, biochemical, fluorescence, high throughput. shares compounds with Mtb FBA inh. GDH-TPI coupled enzyme counterscreen. inhibition, % at 1 µM. 5,600 tested, 81% active. AID 652141, 2013; in the data active = inhibition above about 10%
# Numbers without * were called inactive; ? = inconclusive; nt = no result shown; + = active, no number. Rule as the data show it, unless noted: active = inhibition above about 30%; inconclusive = no clear call, values can overlap the other calls; inactive = below that.
SMILES,Anthrax LF prot,Mtb FBA inh,Bead autofluor,BoNT-A LC inh2,BoNT-F LC inh,GDH-TPI counter-1,Mtb FBA confirm,GDH-TPI counter-2
COc1cccc(/C=C/C(=O)OCC(=O)NC2CC2)c1,1.2,27.8*,5281,2.8,5.7,-1.1,-0.8,-3.2
Cc1ccc(-c2cc(C(=O)Nc3cccnc3)c3ccccc3n2)s1,3.2,42.2*,5364,2.3,6.5,7.6,59.1*,43.4*
O=Cc1ccc(OCC(=O)NCC2CCCO2)cc1 (centres undefined),1.0,-1.4,5993,-3.2,-1.2,-0.8,nt,nt
CCN1CCN(S(=O)(=O)c2ccc(Cl)c(C(=O)NC3CC3)c2)CC1,-7.1,-0.3,3933,-0.2,-4.4,10.0,nt,nt
Cc1nn(CC(C)C)c(Cl)c1C(=O)N(C)CC(=O)Nc1ccc(Cl)cc1,-7.2,-0.7,3961,-0.6,-4.8,4.4,nt,nt
Cc1oc(-c2cccs2)nc1CN1CCC(C(=O)N2CCCC2)CC1,6.4,7.2,5362,0.0,-3.6,0.9,nt,nt
CC(=O)c1sc(Nc2cccc3ccccc23)nc1C,-5.0,1.2,6035,-0.1,-13.0,26.5,nt,nt
CCOC(=O)c1nc2c(ccc3ccccc32)cc1C,-7.7,30.8*,5548,0.0,-1.9,3.0,+,168.1*
CON1C(=O)C(=O)N(OC)C(C)(C)C1C (centres undefined),1.2,2.1,8504,1.7,8.0,0.9,nt,nt
OC(CSc1ccccc1Cl)CN1CCN(c2ccccc2F)CC1 (centres undefined),-3.6,4.8,10127,-1.1,-7.1,-2.1,nt,nt
COC(=O)c1cnn2c(C)c(Cc3cccc(F)c3)c(C)nc12,-9.8,42.5*,4348,-1.3,-11.6,8.1,7.3,1.1
CCCCn1nc2cc(C(=O)N[C@H](C)C3CCCCC3)ccc2c1OCC,2.1,53.2*,3581,-0.2,-4.6,-4.0,45.1*,38.9*
CCOc1c2ccc(C(=O)NC3CCCc4ccccc43)cc2nn1C (centres undefined),4.5,59.3*,3679,0.1,12.0,4.8,30.1*,21.9*
O=c1ccc2cc(OC3O[C@H](CO)[C@@H](O)[C@H](O)[C@H]3O)c(O)cc2o1 (some centres undefined),-9.5,nt,5940,-0.3,-11.8,19.8,nt,nt
CN(C)C(=O)CCc1ccc2c3c([nH]c2c1)[C@]1(C)[C@@H](C(=O)N2CCOCC2)C[C@H](CC(=O)NCc2ccco2)C(=O)N1CC3,-8.6,0.5,3709,-0.5,-1.0,5.5,nt,nt
COc1cc(OC)cc(-c2c(C#Cc3ccsc3)c3cc(-c4cc(OC)c(OC)c(OC)c4)ccc3n2C)c1,-3.0,46.5*,2768,0.2,-1.0,13.9,6.4,2.7
CCN(CC)S(=O)(=O)c1ccc(N2CCN(C)CC2)c(NC(=O)COc2ccc(F)cc2Cl)c1,0.4,2.0,6234,2.0,-8.9,5.6,nt,nt
CC1(C)Cc2c(C#N)c(NCCc3ccccc3)nc(-c3ccco3)c2CO1,-5.3,35.2*,2286,-0.3,-26.4,13.4,170.7*,135.2*
COC1(OC)N=C(N)C2(C#N)C(c3cccc(Oc4ccccc4)c3)C12C#N (centres undefined),-5.9,-4.0,3186,-1.0,-3.9,0.6,nt,nt
N#CC(C#N)=C1NC(N)=C(C#N)C(c2ccccc2)=C1C#N,-1.2,71.2*,4331,0.2,?,32.6*,86.1*,74.4*
O=c1oc2c3c4c(cc2c2c1CCC2)OCCN4CCC3,?,97.3*,4239,?,?,12.8,79.5*,58.2*
O=c1[nH]c2cc3c(cc2cc1CN(Cc1cccs1)Cc1nnnn1Cc1ccco1)OCCO3,-5.3,35.1*,3579,-0.1,-0.7,23.5,83.6*,77.6*
